# About 83,000 compounds went through this panel and 20% of them were active in at least one assay; those are over-represented in the sample as a whole.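 Each cell line was grown in a 96-well plate and treated with one concentration of compound for 48 hours. Values below 10 were considered active.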 A number with no mark means an inactive call. Calls of active or inactive are those of the source.
# Assays:
# Assay in all cases: NCI-60 one-dose screen, 48 h (100 = growth as untreated, 0 = no growth, -100 = all killed)
# Conditions in all cases: 10 µM unless noted
# [1] = test system: HCT-15 colon
# [2] = test system: HT29 colon
# [3] = test system: SNB-75 CNS
# [4] = test system: SNB-19 CNS
# [5] = test system: U251 CNS
# [6] = test system: PC-3 prostate
# [7] = test system: SK-MEL-5 melanoma
# [8] = test system: UACC-62 melanoma
# [9] = test system: LOX IMVI melanoma
# [10] = test system: SK-MEL-28 melanoma
# [11] = test system: SK-MEL-2 melanoma
# [12] = test system: EKVX NSCLC
# [13] = test system: SN12C renal
# [14] = test system: UO-31 renal
# [15] = test system: TK-10 renal
# [16] = test system: ACHN renal
# [17] = test system: CAKI-1 renal
# [18] = test system: A498 renal
# [19] = test system: CCRF-CEM leukemia
# [20] = test system: MOLT-4 leukemia
SMILES,growth [1] [%],growth [2],growth [3],growth [4] [%],growth [5],growth [6],growth [7],growth [8],growth [9] [%],growth [10] [%],growth [11],growth [12] [%],growth [13] [%],growth [14] [%],growth [15],growth [16] [%],growth [17] [%],growth [18],growth [19] [%],growth [20]
COc1ccc(-c2cc(C(=O)Nc3ccc(Br)cc3)nc3[nH]c(=O)sc23)cc1,37,50.1%,78.4%,36.5,28.8%,34.8%,8.56% (active),8.05% (active),36.7,38.5,-5.01% (active),37.2,20.4,28.6,19.9%,54.8,34.6,-2.87% (active),29.8,27.8%
CC(C)(c1ccccc1)c1cc(O)c(C(C)(C)c2ccccc2)cc1O,21.3,15.8%,43.5%,37.8,36.5%,16.9%,11.3%,20.6%,32.7,53.2,10.4%,33,22.4,17.2,36.1%,44,31.6,8.74% (active),15.3,-17.8% (active)
COc1ccc(/C(C)=N/NC(=O)CSc2nc3ccccc3c(=O)n2CCc2ccc(S(N)(=O)=O)cc2)cc1,65.3,-10% (active),-26.2% (active),35.4,-32.9% (active),-12.8% (active),-26.3% (active),27.3%,28.3,43.1,6.04% (active),87.3,27.7,32.4,-39.8% (active),34.7,28.9,5.05% (active),33.9,43%
COc1ccc(NC(=O)Cn2c(=O)sc3c(-c4ccc(Cl)cc4)cc(-c4ccc(Cl)cc4)nc32)cc1,93.3,82.7%,89.5%,105,103%,95.4%,98.6%,85.6%,91.1,103,107%,95.4,93.2,81.4,97.3%,102,95.3,129%,112,95%

# From PubChem BioAssay (NCI)
